Calls of active or inactive are those of the source.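 The calls were made as follows: active = Gaucher patient macrophages show a phagocytic index close to or matching that of healthy macrophages; inactive = the rest.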

Outcome data for one compound are collected here from PubChem BioAssay AID652099 (National Center for Advancing Translational Sciences (NCATS), 2013).

A short description of the assay: Extended Characterization of Activators of N370S glucocerebrosidase as a Potential Chaperone Treatment of Gaucher Disease: Phagocytosis Index. To be noted: Gaucher iPSC macrophages, phagocytosis of fluorescent E. coli particles. An excerpt: Glucocerebrosidase (GCase) catalyzes the hydrolysis of beta-glucocerebroside (GC) to glucose and ceramide in lysosomes. Mutations in the glucocerebrosidase gene result in Gaucher disease, an autosomal recessive lysosomal storage disorder. Many of the mutations encountered in patients with Gaucher disease are missense alterations that may cause misfolding, decreased stability and/or mistrafficking of this lysosomal protein. […] These inhibitors include iminosugar analogs and other inhibitors that were discovered as part of previous work. However, the enhancement of enzyme activity by the chaperone action of an enzyme inhibitor must be balanced against the direct inhibition of the enzyme. […] In this extended characterization of our probe, we have further characterized the activity of probes in relevant models of Gaucher disease. This assay examine phagocytosis in patient-derived macrophages following compound incubation. NIH Chemical Genomics Center [NCGC] NIH Molecular Libraries Probe Production Centers Network [MLPCN] MLPCN Grant: MH086442 Assay Submitter (PI): Ellen Sidransky, NHGRI
HMacs and iMacs, plated in black 96-well clear bottom plates, were treated, washed and incubated for 2 hrs with 100 µl of fluorescein-labeled E. coli BioParticles (Vybrant Phagocytosis Assay, Invitrogen).
With `C#Cc1ccc(NC(=O)c2cnn3c(C)cc(C)nc23)cc1`, the outcome is “active; similar to control”.
